# Measured values taken from PubChem BioAssay AID1159580 (chemical genetic matrix, 2015).
# “And” between values parts separate entries of the source, which are not always exact repeats. Equal values may be shown once. The whole screen tested about 5,500 compounds, of which about 2,000 (36%) were called active. Another 18% or so got no clear call; they are omitted. Cut-off read from the data, not from the text of the source: active = normalized growth mostly below about 0.91 (no sharp cut-off); inconclusive = no clear call, values can overlap the other calls; inactive = mostly above about 0.92. This is one part of the list. A structure can be active in one record and inactive in another.
# Experiment: chemical genetic growth profiling, strain panel (AID 1159580);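 note: tested at 20 µM; growth read once vehicle control cultures reached saturation at 30 °C; 1 = growth at the plate median or of vehicle wells; lower values mean less growth of the strain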
# Settings: S. cerevisiae deletion strains, growth OD
smiles,measurement,setting,value
CC(C)COCC(CN(Cc1ccccc1)c1ccccc1)N1CCCC1 (stereo not given),normalized growth,"locus YAL013W, strain DEP1, stronger effect = lower value",0.871 (active)
same,normalized growth,"locus YAL021C, strain ccr4, stronger effect = lower value",0.962 (inactive)
same,normalized growth,"locus YAL026C, strain drs2, stronger effect = lower value",1.01 (inactive)
same,normalized growth,"locus YAL030W, strain snc1, stronger effect = lower value",1.03 (inactive)
same,normalized growth,"locus YAL040C, strain CLN3, stronger effect = lower value",1.09 (inactive)
same,normalized growth,"locus YBL061C, strain skt5, stronger effect = lower value",1.04 (inactive)
same,normalized growth,"locus YBR009C, strain hhf1, stronger effect = lower value",1 (inactive)
same,normalized growth,"locus YBR021W, strain FUR4, stronger effect = lower value",0.594 (active)
same,normalized growth,"locus YBR023C, strain chs3, stronger effect = lower value",1.02 (inactive)
same,normalized growth,"locus YBR171W, strain sec66, stronger effect = lower value",1.06 (inactive)
same,normalized growth,"locus YBR229C, strain ROT2, stronger effect = lower value",0.953 (inactive)
same,normalized growth,"locus YBR231C, strain swc5, stronger effect = lower value",1.01 (inactive)
same,normalized growth,"locus YBR279W, strain paf1, stronger effect = lower value",1.04 (inactive)
same,normalized growth,"locus YCL011C, strain gbp2, stronger effect = lower value",1.02 (inactive)
same,normalized growth,"locus YCL016C, strain dcc1, stronger effect = lower value",1.02 (inactive)
same,normalized growth,"locus YCL029C, strain bik1, stronger effect = lower value",0.978 (inactive)
same,normalized growth,"locus YCL061C, strain MRC1 (second series), stronger effect = lower value",1.01 (inactive)
same,normalized growth,"locus YCL061C, strain MRC1, stronger effect = lower value",1.02 (inactive)
same,normalized growth,"locus YCL069W, strain vba3, stronger effect = lower value",1.05 (inactive)
same,normalized growth,"locus YCR088W, strain abp1, stronger effect = lower value",1.04 (inactive)
same,normalized growth,"locus YDL005C, strain med2, stronger effect = lower value",1.05 (inactive)
same,normalized growth,"locus YDL035C, strain GPR1, stronger effect = lower value",0.864 (inactive)
same,normalized growth,"locus YDL040C, strain nat1, stronger effect = lower value",1.02 (inactive)
same,normalized growth,"locus YDL074C, strain BRE1, stronger effect = lower value",0.694 (active)
same,normalized growth,"locus YDL101C, strain DUN1, stronger effect = lower value",0.926 (inactive)
same,normalized growth,"locus YDL134C, strain PPH21, stronger effect = lower value",0.9 (inactive)
same,normalized growth,"locus YDL185W, strain tfp1, stronger effect = lower value",0.978 (inactive)
same,normalized growth,"locus YDL192W, strain arf1, stronger effect = lower value",0.977 (inactive)
same,normalized growth,"locus YDR001C, strain nth1, stronger effect = lower value",1.03 (inactive)
same,normalized growth,"locus YDR069C, strain doa4, stronger effect = lower value",1.02 (inactive)
same,normalized growth,"locus YDR101C, strain arx1, stronger effect = lower value",0.929 (inactive)
same,normalized growth,"locus YDR137W, strain rgp1, stronger effect = lower value",1.1 (inactive)
same,normalized growth,"locus YDR150W, strain NUM1, stronger effect = lower value",0.965 (inactive)
same,normalized growth,"locus YDR159W, strain sac3, stronger effect = lower value",1.03 (inactive)
same,normalized growth,"locus YDR162C, strain NBP2, stronger effect = lower value",0.802 (active)
same,normalized growth,"locus YDR195W, strain ref2",1.07 (inactive)
same,normalized growth,"locus YDR297W, strain sur2, stronger effect = lower value",1.02 (inactive)
same,normalized growth,"locus YDR318W, strain mcm21, stronger effect = lower value",0.947 (inactive)
same,normalized growth,"locus YDR334W, strain swr1, stronger effect = lower value",1.03 (inactive)
same,normalized growth,"locus YDR335W, strain msn5, stronger effect = lower value",1.06 (inactive)
same,normalized growth,"locus YDR388W, stronger effect = lower value",0.814 (active)
same,normalized growth,"locus YDR392W, strain spt3, stronger effect = lower value",0.934 (inactive)
same,normalized growth,"locus YDR502C, strain sam2, stronger effect = lower value",0.914 (active)
same,normalized growth,"locus YEL003W, strain gim4, stronger effect = lower value",1.04 (inactive)
same,normalized growth,"locus YEL037C, strain rad23, stronger effect = lower value",1.03 (inactive)
same,normalized growth,"locus YEL061C, strain CIN8 (second series), stronger effect = lower value",1.03 (inactive)
same,normalized growth,"locus YEL061C, strain CIN8, stronger effect = lower value",0.973 (inactive)
same,normalized growth,"locus YER002W, strain NOP16, stronger effect = lower value",1.02 (inactive)
same,normalized growth,"locus YER015W, strain faa2, stronger effect = lower value",1.01 (inactive)
same,normalized growth,"locus YER016W, strain bim1, stronger effect = lower value",1.02 (inactive)
same,normalized growth,"locus YER110C, stronger effect = lower value",0.96 (inactive)
same,normalized growth,"locus YER111C, strain swi4, stronger effect = lower value",1.06 (inactive)
same,normalized growth,"locus YER155C, strain BEM2 (second series), stronger effect = lower value",0.884 (inactive)
same,normalized growth,"locus YER155C, strain BEM2, stronger effect = lower value",1.02 (inactive)
same,normalized growth,"locus YER167W, strain BCK2, stronger effect = lower value",0.958 (inactive)
same,normalized growth,"locus YFR010W, strain ubp6, stronger effect = lower value",0.998 (inactive)
same,normalized growth,"locus YGL078C, strain dbp3, stronger effect = lower value",0.978 (inactive)
same,normalized growth,"locus YGL086W, strain mad1, stronger effect = lower value",0.903 (active)
same,normalized growth,"locus YGL167C, strain pmr1, stronger effect = lower value",1.04 (inactive)
same,normalized growth,"locus YGL173C, strain kem1, stronger effect = lower value",1.01 (inactive)
same,normalized growth,"locus YGL227W, strain vid30, stronger effect = lower value",1.03 (inactive)
same,normalized growth,"locus YGL240W, strain doc1, stronger effect = lower value",0.99 (inactive)
same,normalized growth,"locus YGL248W, strain PDE1, stronger effect = lower value",0.849 (active)
same,normalized growth,"locus YGL253W, strain hxk2, stronger effect = lower value",1.05 (inactive)
same,normalized growth,"locus YGR078C, strain PAC10, stronger effect = lower value",0.786 (active) and 0.987 (inactive)
same,normalized growth,"locus YGR135W, strain pre9, stronger effect = lower value",0.849 (active)
same,normalized growth,"locus YGR229C, strain SMI1, stronger effect = lower value",0.434 (active)
same,normalized growth,"locus YGR252W, strain gcn5, stronger effect = lower value",0.734 (active)
same,normalized growth,"locus YHR013C, strain ard1, stronger effect = lower value",1.03 (inactive)
same,normalized growth,"locus YHR027C, strain rpn1, stronger effect = lower value",1 (inactive)
same,normalized growth,"locus YHR030C, strain SLT2, stronger effect = lower value",0.771 (active) and 0.959 (inactive)
same,normalized growth,"locus YHR079C, strain IRE1 (second series), stronger effect = lower value",0.972 (inactive)
same,normalized growth,"locus YHR079C, strain IRE1, stronger effect = lower value",0.998 (inactive)
same,normalized growth,"locus YHR094C, strain hxt1, stronger effect = lower value",0.987 (inactive)
same,normalized growth,"locus YHR129C, strain ARP1, stronger effect = lower value",0.949 (inactive)
same,normalized growth,"locus YHR142W, strain chs7, stronger effect = lower value",1.04 (inactive)
same,normalized growth,"locus YHR200W, strain rpn10, stronger effect = lower value",0.975 (inactive)
same,normalized growth,"locus YIL066C, strain RNR3, stronger effect = lower value",0.809 (active)
same,normalized growth,"locus YIL073C, strain SPO22, stronger effect = lower value",1.3 (inactive)
same,normalized growth,"locus YIL125W, strain kgd1, stronger effect = lower value",0.991 (inactive)
same,normalized growth,"locus YIR030C, strain dcg1, stronger effect = lower value",0.98 (inactive)
same,normalized growth,"locus YJL092W, strain hpr5, stronger effect = lower value",1.01 (inactive)
same,normalized growth,"locus YJL095W, strain BCK1 (second series), stronger effect = lower value",1 (inactive)
same,normalized growth,"locus YJL095W, strain BCK1, stronger effect = lower value",0.587 (active) and 0.983 (inactive)
same,normalized growth,"locus YJL115W, strain asf1, stronger effect = lower value",1.04 (inactive)
same,normalized growth,"locus YJL129C, strain trk1, stronger effect = lower value",1.06 (inactive)
same,normalized growth,"locus YJL134W, strain LCB3, stronger effect = lower value",0.988 (inactive)
same,normalized growth,"locus YJL154C, strain vps35, stronger effect = lower value",1.04 (inactive)
same,normalized growth,"locus YJL164C, strain tpk1, stronger effect = lower value",1.01 (inactive)
same,normalized growth,"locus YJL166W, strain qcr8, stronger effect = lower value",1.01 (inactive)
same,normalized growth,"locus YJL168C, strain set2, stronger effect = lower value",0.989 (inactive)
same,normalized growth,"locus YJL187C, strain SWE1 (second series), stronger effect = lower value",0.801 (active)
same,normalized growth,"locus YJL187C, strain SWE1, stronger effect = lower value",1.03 (inactive)
same,normalized growth,"locus YJR043C, strain POL32, stronger effect = lower value",0.996 (inactive)
same,normalized growth,"locus YJR066W, strain TOR1, stronger effect = lower value",0.948 (inactive)
